# Only a selection was taken, and the strongest signals are over-represented in it overall.
# B1: SP8524D-bot-399-27-399 (Bacteroides ovatus) (protein)
# chain: DAKYDTLDTHAYIEEALSSTSQKVTVQATGESFTTLNVHLSNLSSTDNHYKLVTDQSVLDTYNHINGTGYIMLPKDYYTLPETITVKAGQYAADALSIALKAFSQEMMKSGESYALPVKLVLQDGSISPMENTGTFVILAESIIEFSAPMFVGAPSLKANKFTESPETYSQYTIEVRFQVANTADRDRAVFKNGGDDANFILLRFEDPQSDNENYKAHSLVQIVGRNRLYLNPSNSFKPNEWQHLALVCDGSNYRLYINGVDSGVLSIPTGATTFSDVNWFCLGDDSYSRWGNCKILMSEARIWSVVRSASQIQNNMTQVSPKSVGLEAYWRFNEGQGNVFEDATGKGHTLTTSATPTWIDGILSTDKSTEWK
# Assays:
# Assay in all cases: glycan array binding signal (z-score within array); higher = stronger binding
# Settings in all cases: glycan notation: IUPAC condensed, linker removed
# [1] = biological target: Fuc(a1-2)Gal(b1-3)GlcNAc(b1-3)[Gal(b1-4)GlcNAc(b1-6)]Gal(b1-4)Glc
# Outline: (§1)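 Columns mapping to the same glycan were averaged after glycan names were converted to IUPAC-condensed notation. The data come from 3228 arrays in the Consortium for Functional Glycomics database, limited to those with an available protein sequence. Binding is reported as a within-array Z-score averaged across arrays of one protein sequence and across linkers.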
# [2] = biological target: Fuc(a1-2)Gal(b1-3)GlcNAc(b1-3)[Neu5Ac(a2-6)Gal(b1-4)GlcNAc(b1-6)]Gal(b1-4)Glc
# Outline: as §1
# Fuc(a1-2)Gal(b1-4)Glc = biological target: Fuc(a1-2)Gal(b1-4)Glc
# Outline: as §1
# [3] = biological target: Fuc(a1-2)Gal(b1-4)GlcNAc(b1-3)Gal(b1-4)GlcNAc(b1-3)Gal(b1-4)GlcNAc
# Outline: as §1
# Fuc(a1-2)[Gal(a1-3)]Gal = biological target: Fuc(a1-2)[Gal(a1-3)]Gal
# Outline: as §1
# [4] = biological target: Fuc(a1-2)[Gal(a1-3)]Gal(b1-3)GlcNAc(b1-6)GalNAc
# Outline: as §1
# [5] = biological target: Fuc(a1-2)[Gal(a1-3)]Gal(b1-4)GlcNAc(b1-6)GalNAc
# Outline: as §1
# [6] = biological target: Fuc(a1-2)[GalNAc(a1-3)]Gal(b1-3)GlcNAc(b1-2)Man(a1-3)[Fuc(a1-2)[GalNAc(a1-3)]Gal(b1-3)GlcNAc(b1-2)Man(a1-6)]Man(b1-4)GlcNAc(b1-4)[Fuc(a1-6)]GlcNAc
# Outline: as §1
# [7] = biological target: Fuc(a1-2)[GalNAc(a1-3)]Gal(b1-4)GlcNAc(b1-3)[Fuc(a1-2)[GalNAc(a1-3)]Gal(b1-4)GlcNAc(b1-6)]GalNAc
# Outline: as §1
# [8] = biological target: Fuc(a1-3)[GalNAc(b1-4)]GlcNAc
# Outline: as §1
# Fuc(a1-4)GlcNAc = biological target: Fuc(a1-4)GlcNAc
# Outline: as §1
# Gal(a1-3)Gal(b1-4)GlcNAc = biological target: Gal(a1-3)Gal(b1-4)GlcNAc
# Outline: as §1
# [9] = biological target: Gal(a1-3)[Gal(a1-4)]Gal(b1-4)GlcNAc
# Outline: as §1
# [10] = biological target: Gal(b1-3)GlcNAc(b1-3)Gal(b1-4)Glc
# Outline: as §1
# [11] = biological target: Gal(b1-3)GlcNAc(b1-3)Gal(b1-4)[Fuc(a1-3)]GlcNAc
# Outline: as §1
# [12] = biological target: Gal(b1-3)[Fuc(a1-4)]GlcNAc(b1-2)Man
# Outline: as §1
# [13] = biological target: Gal(b1-3)[GlcNAc(b1-6)]GalNAc
# Outline: as §1
# [14] = biological target: Gal(b1-4)GalNAc(a1-3)[Fuc(a1-2)]Gal(b1-4)GlcNAc
# Outline: as §1
# [15] = biological target: Gal(b1-4)GlcNAc(b1-2)Man(a1-3)[GlcNAc(b1-4)][Gal(b1-4)GlcNAc(b1-2)Man(a1-6)]Man(b1-4)GlcNAc(b1-4)GlcNAc
# Outline: as §1
# [16] = biological target: Gal(b1-4)GlcNAc(b1-3)Gal(b1-4)GlcNAc(b1-3)Gal(b1-4)GlcNAc(b1-3)Gal(b1-4)GlcNAc(b1-3)Gal(b1-4)GlcNAc(b1-2)[Gal(b1-4)GlcNAc(b1-3)Gal(b1-4)GlcNAc(b1-3)Gal(b1-4)GlcNAc(b1-3)Gal(b1-4)GlcNAc(b1-3)Gal(b1-4)GlcNAc(b1-6)]Man(a1-6)[Gal(b1-4)GlcNAc(b1-3)Gal(b1-4)GlcNAc(b1-3)Gal(b1-4)GlcNAc(b1-3)Gal(b1-4)GlcNAc(b1-3)Gal(b1-4)GlcNAc(b1-2)Man(a1-3)]Man(b1-4)GlcNAc(b1-4)[Fuc(a1-6)]GlcNAc
# Outline: as §1
# [17] = biological target: Gal(b1-4)GlcNAc(b1-3)Gal(b1-4)GlcNAc(b1-6)[Gal(b1-3)]GalNAc
# Outline: as §1
# Gal3S4S(b1-4)GlcNAc = biological target: Gal3S4S(b1-4)GlcNAc
# Outline: as §1
# Gal3S6S(b1-4)GlcNAc = biological target: Gal3S6S(b1-4)GlcNAc
# Outline: as §1
# Gal4S(b1-4)GlcNAc = biological target: Gal4S(b1-4)GlcNAc
# Outline: as §1
# [18] = biological target: GalNAc3S(b1-4)[Fuc(a1-3)]GlcNAc
# Outline: as §1
# [19] = biological target: GlcNAc(b1-2)[GlcNAc(b1-4)]Man(a1-3)[GlcNAc(b1-2)Man(a1-6)]Man(b1-4)GlcNAc(b1-4)GlcNAc
# Outline: as §1
# [20] = biological target: GlcNAc(b1-2)[GlcNAc(b1-4)]Man(a1-3)[GlcNAc(b1-4)][GlcNAc(b1-2)Man(a1-6)]Man(b1-4)GlcNAc(b1-4)GlcNAc
# Outline: as §1
# [21] = biological target: GlcNAc(b1-2)[GlcNAc(b1-4)]Man(a1-3)[GlcNAc(b1-4)][GlcNAc(b1-2)[GlcNAc(b1-6)]Man(a1-6)]Man(b1-4)GlcNAc(b1-4)GlcNAc
# Outline: as §1
# [22] = biological target: GlcNAc(b1-2)[GlcNAc(b1-4)]Man(a1-3)[GlcNAc(b1-4)][GlcNAc(b1-2)[GlcNAc(b1-6)]Man(a1-6)]Man(b1-4)GlcNAc(b1-4)[Fuc(a1-6)]GlcNAc
# Outline: as §1
# [23] = biological target: GlcNAc(b1-3)Gal(b1-4)GlcNAc(b1-2)[GlcNAc(b1-3)Gal(b1-4)GlcNAc(b1-6)]Man(a1-6)[GlcNAc(b1-3)Gal(b1-4)GlcNAc(b1-2)Man(a1-3)]Man(b1-4)GlcNAc(b1-4)GlcNAc
# Outline: as §1
binder,measurement,setting,value
B1,glycan array binding signal (z-score),[1],-0.119
same,glycan array binding signal (z-score),[2],-0.348
same,glycan array binding signal (z-score),Fuc(a1-2)Gal(b1-4)Glc,-0.082
same,glycan array binding signal (z-score),[3],-0.049
same,glycan array binding signal (z-score),Fuc(a1-2)[Gal(a1-3)]Gal,1.34
same,glycan array binding signal (z-score),[4],-0.387
same,glycan array binding signal (z-score),[5],-0.255
same,glycan array binding signal (z-score),[6],-0.246
same,glycan array binding signal (z-score),[7],-0.238
same,glycan array binding signal (z-score),[8],1.02
same,glycan array binding signal (z-score),Fuc(a1-4)GlcNAc,6.02
same,glycan array binding signal (z-score),Gal(a1-3)Gal(b1-4)GlcNAc,-0.463
same,glycan array binding signal (z-score),[9],3.56
same,glycan array binding signal (z-score),[10],-0.359
same,glycan array binding signal (z-score),[11],-0.174
same,glycan array binding signal (z-score),[12],0.35
same,glycan array binding signal (z-score),[13],-0.01
same,glycan array binding signal (z-score),[14],0.229
same,glycan array binding signal (z-score),[15],-0.382
same,glycan array binding signal (z-score),[16],1.02
same,glycan array binding signal (z-score),[17],0.317
same,glycan array binding signal (z-score),Gal3S4S(b1-4)GlcNAc,-0.075
same,glycan array binding signal (z-score),Gal3S6S(b1-4)GlcNAc,0.506
same,glycan array binding signal (z-score),Gal4S(b1-4)GlcNAc,0.045
same,glycan array binding signal (z-score),[18],0.563
same,glycan array binding signal (z-score),[19],16.1
same,glycan array binding signal (z-score),[20],8.43
same,glycan array binding signal (z-score),[21],12.1
same,glycan array binding signal (z-score),[22],2.04
same,glycan array binding signal (z-score),[23],0.455

# From the supplement of paper PMC8728848
